Laboratory results: PubChem BioAssay AID1578 (Sanford-Burnham Center for Chemical Genomics, 2009)
Out of some 290,000 compounds screened, about 3,000 (1%) were called active. No stated cut-off is given here; in the data, active means inhibition mostly above about 36% (no sharp cut-off); inactive means mostly below about 34%. Only a selection was taken, and actives are over-represented in it overall.

Experiment: inhibition of NOD1-driven NF-kB reporter – cell-based, luminescence, uHTS, primary screen (AID 1578);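 further: HEK-293T reporter cells stimulated with the NOD1 agonist gamma-tri-DAP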
Details: NOD1-driven NF-kB luciferase reporter cells, at 4 µM, hits give high values

| Compound | inhibition |
| --- | --- |
| O=C(O)c1ccc(N/N=C/c2ccc(-c3ccccc3)cc2)cc1 | -27% (inactive) |
| O=C(NCc1ccccc1)c1cnsn1 | -16.6% (inactive) |
| NC(=O)N/N=C/c1c(O)ccc2oc3c(c12)CCCC3 | -15.5% (inactive) |
| COc1cccc(N=Nc2ccc3ccccc3c2O)c1 | -81.3% (inactive) |
| CCOC(=O)/C(=C\c1ccc(Cl)cc1)c1nc2sc(C)c(C)c2c(=O)[nH]1 | 58.5% (inactive) |
| FC(F)(F)c1cccc(-c2ccc(/C=N/Nc3nncc(-c4ccccc4)n3)o2)c1 | -58.3% (inactive) |
| CCCCN(C(=O)/C=C/c1ccc(OCC(C)C)c(OCC)c1)c1c(N)n(CCC)c(=O)[nH]c1=O | -20.9% (inactive) |
| Cc1ccc(S(=O)(=O)N(CC(=O)Nc2cccnc2)c2cccc([N+](=O)[O-])c2)cc1 | -14.2% (inactive) |
| COc1ccc(N(Cc2ccccc2)C(=O)CSc2nnc(Cn3nnc4ccccc43)o2)cc1 | -12.4% (inactive) |
| COc1cccc(NC(=O)C2CCN(S(C)(=O)=O)CC2)c1 | -30.4% (inactive) |
| Oc1ccc(N=Nc2c(O)ccc3ccccc23)cc1 | 24% (inactive) |
| NC(=S)NNc1ccnc2cc(Cl)ccc12 | -8.6% (inactive) |
| Cc1cccc(Cc2cnc(NC(=O)c3ccc(C)o3)s2)c1 | -34.8% (inactive) |
| COc1ccc(N2CCN(C(=O)CSc3nc4[nH]ncc4c(=O)n3-c3ccc(Br)cc3)CC2)cc1 | 8.7% (inactive) |
| CCCc1sc(N/N=C/c2ccccn2)nc1-c1ccc(Br)cc1 | -37.7% (inactive) |
| Cc1ccc(-c2cc(C)nc3ncnn23)cc1 | -4.1% (inactive) |
| O=C(Cc1ccccc1)Nc1cc2c(cc1Cl)OCCCO2 | -59.9% (inactive) |
| CC(/C=C/c1ccccc1)=N\NC(=O)c1ccncc1 | 0.4% (inactive) |
| Cc1ccc2cc(C#N)c(NCc3ccco3)nc2c1 | -2.1% (inactive) |
| O=C(Nc1nncs1)C1COc2ccccc2O1 (stereo not drawn) | -18.9% (inactive) |
| C(=N\n1cnnc1)/C1CCCCC1 | -17.3% (inactive) |

| Compound | inhibition |
| --- | --- |
| O=C(c1cc(F)ccc1F)C1CCCN(C(=O)CCN2CCCCO2)C1 (stereo not drawn) | -29.2% (inactive) |
| O=C(Nc1nc2ccccc2[nH]1)c1ccc(Br)o1 | -21.2% (inactive) |
| CC(C)Oc1cccc(C(=O)C2CCCN(Cc3ccc4nonc4c3)C2)c1 (stereo not drawn) | 55.2% (active) |
| O=C(Nc1ccnn1C1CCN(C2CCCCC2)CC1)c1ccccc1 | -6.5% (inactive) |
| Cc1ccc(NS(=O)(=O)c2ccc3[nH]c(=O)[nH]c3c2)c(C)c1 | -12.1% (inactive) |
| Cc1nn2c3ccccc3n(CC(=O)c3cccs3)c2nc1=O | 19.3% (inactive) |
| c1ccc2c(c1)oc1c(NCc3ccc4c(c3)OCO4)ncnc12 | 66.2% (active) |
| Cc1ccc(C(=O)CSc2nc(-c3ccccc3)cc(=O)[nH]2)cc1 | 64.8% (active) |
| CCOc1c(Br)ccc2c1sc1nc[nH]c(=O)c12 | 66.7% (active) |
| O=C(Cc1ccc(-n2c(=O)c3ccccc3n(Cc3cccc([N+](=O)[O-])c3)c2=O)cc1)NCC1CCCO1 (stereo not drawn) | 5.4% (inactive) |
| Nc1nonc1C(=O)N/N=C/c1ccc(-c2cccc([N+](=O)[O-])c2)o1 | 5.4% (inactive) |
| CCOC(=O)c1cc(C)n(CCc2ccccc2)c1C | -18.3% (inactive) |
| COc1ccc2c(/C=N/NS(=O)(=O)c3ccc(C)cc3)c[nH]c2c1 | -6.6% (inactive) |
| O=C(CCSc1ccccc1)NCCSCc1ccccc1 | -33.8% (inactive) |
| CSc1nnc2c3cc(F)ccc3n(Cc3ccccc3)c2n1 | -1.5% (inactive) |
| CCn1c(=N)n(CC(=O)C(C)(C)C)c2ccccc21 | 1.2% (inactive) |
| COc1ccc(CNC(=O)CSc2nnc(NC(=O)c3ccccc3F)s2)cc1 | -52.7% (inactive) |
| C#CCOC(=O)CCCNc1ccc([N+](=O)[O-])cc1[N+](=O)[O-] | -22.8% (inactive) |
| CCCn1nc([N+](=O)[O-])c(C(C#N)c2nc3ccccc3o2)c(Cl)c1=O (stereo not drawn) | 80.5% (active) |
| Cc1ccccc1S(=O)(=O)Cc1ccc(C(=O)NCc2ccco2)o1 | -5.4% (inactive) |
| Cc1cccc(-n2ncc3c2CCCC3NC(=O)c2ccc[n+]([O-])c2)c1C (stereo not drawn) | -3.9% (inactive) |

| Compound | inhibition |
| --- | --- |
| Cc1cc(NC(=O)/C=C/C(=O)N(c2ccccc2C)C(C(=O)NC2CCCC2)c2ccc(F)cc2)no1 (stereo not drawn) | 30.5% (inactive) |
| Cc1cc(C)c2c(N)c(C(=O)Nc3nccs3)sc2n1 | 34.4% (inactive) |
| Cc1ccc(-c2nc3cnccn3c2Nc2ccccc2)o1 | -18.2% (inactive) |
| COc1ccc(-c2cn[nH]c2-c2ccc(OCc3ccc([N+](=O)[O-])cc3)cc2O)cc1OC | 34.4% (inactive) |
| Oc1c(C(Nc2ccccn2)c2cccnc2)cc(Cl)c2cccnc12 (stereo not drawn) | 15.5% (inactive) |
| O=C(Nc1cn(-c2ccccc2)nc1-c1ccc(Cl)cc1)c1ccccc1 | -1.1% (inactive) |
| COc1ccc(OC(=O)N2CCOCC2)cc1 | -16.5% (inactive) |
| CCCc1nnc(NC(=O)Cn2c(=O)oc3cc(Br)ccc32)s1 | -17.9% (inactive) |
| COc1ccc(CN2CCNC(=O)C2CC(=O)NCCc2cnccn2)cc1C (stereo not drawn) | -22.4% (inactive) |
| CCOC(=O)c1c(-c2ccc(C)o2)csc1NC(=S)NC(=O)N(C)C | 97.4% (active) |
| O=C(Cc1ccccc1)NCCc1cn2ccsc2n1 | -3.8% (inactive) |
| CCn1c(=O)cc(OCC(=O)NCc2cccs2)c2ccccc21 | -18.7% (inactive) |
| CC(C)CNS(=O)(=O)c1ccc(CCC(=O)Nc2cc(Cl)ccc2Oc2ccccc2)cc1 | 23.4% (inactive) |
| Cc1ccc(S(=O)(=O)N/N=C/c2c[nH]c3ccccc23)cc1 | 62.4% (active) |
| Cc1nc(-c2ccc(C(=O)Nc3cccc(Br)c3)cc2)cs1 | 47.3% (active) |
| CC(=O)COc1cc2c(-c3cc4ccccc4o3)cc(=O)oc2cc1C | 40.5% (inactive) |
| CCOc1ccc(N/C(=N/c2nc(C)cc(C)n2)NC(C)=O)cc1 | -12% (inactive) |
| COc1ccc(CCNC(=O)CSc2nc3c(c(=O)n(C)c(=O)n3C)n2C)cc1OC | -28.4% (inactive) |
| Cc1cccc(OCC(=O)Nc2nc3ccc([N+](=O)[O-])cc3s2)c1 | 55.9% (inactive) |
| CC(C)NC(=O)C1CCN(C2CCN(C(=O)c3cc4c(s3)CCCCC4)CC2)CC1 | -13.9% (inactive) |
| CCCCNC(=S)N/N=C1\C(=O)c2cccc3cccc1c23 | -56.3% (inactive) |
